Results published in PubChem BioAssay (EPA / NIEHS).
Where “and” joins values, the source holds several entries; their conditions need not be identical. Equal values may be shown once. The source holds several records for some structures; these can differ, active in one and inactive in another. Calls of active or inactive are those of the source. How the source made its calls: active means hit-call score of the fitted dose curve at least 0.9, where 1 is the maximum; inactive means score below 0.9.

Legend:
[1] = APR_HepG2_CellCycleArrest_1hr: Apredica 1-hour HepG2 Assay for Cell Cycle Arrest (AID 2282666); settings: high-content imaging, actives raise or lower the signal
In short: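 HepG2 cells exposed for 1 h to 0.39–200 uM compound (0.5% DMSO). Fixed, Hoechst-stained nuclei imaged by ArrayScan; DNA content quantified by Cell Cycle analysis; bidirectional fit against DMSO.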

[2] = APR_HepG2_MicrotubuleCSK_1hr: Apredica 1-hour HepG2 Assay for Microtubule CSK Stabilty (AID 2282669); settings: HepG2 microtubule cytoskeleton imaging, actives raise or lower the signal
In short: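 HepG2 cells exposed 1 h to 0.39–200 uM compound (0.5% DMSO, duplicates), then formaldehyde-fixed, permeabilized and immunostained for alpha-tubulin with Hoechst nuclei. Imaged by ArrayScan high-content analysis; bidirectional fit versus DMSO.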

[3] = APR_HepG2_p53Act_1hr: Apredica 1-hour HepG2 Assay for p53 Activation (AID 2282671); settings: high-content imaging, actives raise or lower the signal
In short: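 HepG2 cells treated 1 h with compound at 0.39–200 uM (10 concentrations, duplicate) in 0.5% DMSO. Formaldehyde-fixed, permeabilised cells immunostained for p53 with Hoechst 33342; high-content imaging, bidirectional fit versus DMSO.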

[4] = APR_HepG2_MitoticArrest_1hr: Apredica 1-hour HepG2 Assay for Mitotic Arrest (AID 2282672); settings: high-content imaging, actives raise or lower the signal
In short: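 HepG2 cells exposed 1 hr to compounds at 0.39–200 uM (0.5% v/v DMSO final), then fixed in 3.7% formaldehyde and immunostained for phospho-histone H3 with Hoechst 33342. Mitotic arrest scored by automated fluorescence imaging, fitted bidirectionally versus DMSO.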

[5] = APR_HepG2_P-H2AX_1hr: Apredica 1-hour HepG2 Assay for H2AX Phosphorylation (AID 2282673); settings: high-content imaging, actives raise or lower the signal
In short: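 HepG2 dosed 1 hr at 0.39-200 uM (0.5% DMSO final), duplicate. Fixed in 3.7% formaldehyde, Triton permeabilized, immunostained for phospho-histone H2A.x (1:200) with Hoechst 33342; ArrayScan 20x imaging, bidirectional fit vs DMSO.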

[6] = APR_HepG2_MitoMembPot_1hr: Apredica 1-hour HepG2 Assay for Mitochondrial Membrane Potential (AID 2282675); settings: imaging, actives raise or lower the signal
In short: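 HepG2 cells dosed 1 hour with 0.39–200 uM compound in duplicate, 0.5% DMSO final. MitoTracker Red CMXRos (250 nM, 30 min) loaded before formaldehyde fixation; fluorescence quantified by high-content imaging, bidirectional fitting versus DMSO.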

[7] = APR_HepG2_CellCycleArrest_24hr: Apredica 24-hour HepG2 Assay for Cell Cycle Arrest (AID 2282905); settings: imaging, actives raise or lower the signal;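 further: cell cycle arrest scored as ratio of 2N to 4N nuclear DNA content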
In short: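 HepG2 cells were exposed to compounds at 0.39–200 uM (ten concentrations, duplicate) in 0.5% v/v DMSO for 24 hr. After formaldehyde fixation and Triton permeabilization, Hoechst 33342-stained nuclei were imaged at 20x; DNA content was quantified, with bidirectional fitting against DMSO.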

[8] = APR_HepG2_StressKinase_1hr: Apredica 1-hour HepG2 Assay for Stress Kinase (AID 2282906); settings: HepG2 stress kinase (phospho-c-Jun) imaging, actives raise or lower the signal
In short: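 HepG2 cells dosed 0.39-200 uM (0.5% DMSO) for 1 h, then formaldehyde-fixed. Stress kinase read by phospho-c-Jun immunofluorescence using high-content imaging; bidirectional fit vs DMSO.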

[9] = APR_HepG2_NuclearSize_24hr: Apredica 24-hour HepG2 Assay for Nuclear Size (AID 2282907); settings: high-content imaging, actives raise or lower the signal
In short: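 HepG2 human liver cells were exposed for 24 hr to compounds at 0.39–200 uM (ten concentrations, duplicate) in 0.5% v/v DMSO. They were then formaldehyde-fixed, Triton-permeabilized and Hoechst 33342-stained, and nuclear diameter was imaged at 20x. Bidirectional fits were made against DMSO.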

[10] = APR_HepG2_CellLoss_24hr: Apredica 24-hour HepG2 Assay for Cell Loss (AID 2282908); settings: high-content imaging;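 on AC50: fit in both directions so a hit may be cell loss or gain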
In short: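 Compounds were tested at 0.39–200 uM in duplicate with 0.5% v/v DMSO final. Cells were then fixed in 3.7% formaldehyde, Hoechst 33342 nuclei were imaged at 20x by HCS, and cell number was fitted bidirectionally against DMSO.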

[11] = APR_HepG2_MicrotubuleCSK_24hr: Apredica 24-hour HepG2 Assay for Microtubule CSK Stabilty (AID 2282909); settings: HepG2 microtubule cytoskeleton imaging, actives raise or lower the signal
In short: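 HepG2 cells exposed 24 h to compounds at 0.39–200 uM (duplicate, 0.5% v/v DMSO final), then fixed, permeabilized and immunostained for alpha-tubulin with Hoechst 33342. Cytoskeleton imaged at 20x; bidirectional fit versus DMSO baseline.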

[12] = APR_HepG2_MitoticArrest_24hr: Apredica 24-hour HepG2 Assay for Mitotic Arrest (AID 2282910); settings: high-content imaging, actives raise or lower the signal
In short: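 HepG2 cells, 24 h exposure at 0.39-200 uM (10 concentrations, duplicate, 0.5% DMSO). Fixed, stained for phospho-histone H3 with Hoechst; imaged by high-content microscopy, bidirectional fit versus DMSO.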

[13] = APR_HepG2_MitoMembPot_24hr: Apredica 24-hour HepG2 Assay for Mitochondrial Membrane Potential (AID 2282911); settings: imaging, actives raise or lower the signal
In short: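 Mitochondrial membrane potential imaged via MitoTracker Red CMXRos (250 nM, 30 min pre-fixation) in fixed HepG2 cells with Hoechst nuclear identification. Ten concentrations 0.39–200 uM, 24 h treatment, 0.5% DMSO; CCCP as positive control.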

[14] = APR_HepG2_MitoMass_24hr: Apredica 24-hour HepG2 Assay for Mitochondrial Mass (AID 2282912); settings: high-content imaging, actives raise or lower the signal
In short: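 Human HepG2 liver cells were exposed for 24 hr to compounds at 0.39–200 uM (duplicates, 0.5% v/v DMSO final). They were stained live with 250 nM MitoTracker Red CMXRos for 30 min, fixed in 3.7% formaldehyde, and imaged by HCS fluorescence; signals were fitted bidirectionally against DMSO.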

[15] = APR_HepG2_p53Act_24hr: Apredica 24-hour HepG2 Assay for p53 Activation (AID 2282913); settings: high-content imaging, actives raise or lower the signal;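 further: p53 protein immunofluorescence averaged per cell in HepG2 with Hoechst nuclei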
In short: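 Fluorescence imaging of formaldehyde-fixed HepG2 cells labelled for p53 and with Hoechst, 24 h after dosing (0.39–200 uM, duplicate wells, 0.5% v/v DMSO). Signal fitted in both directions relative to DMSO.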

[16] = APR_HepG2_CellCycleArrest_72hr: Apredica 72-hour HepG2 Assay for Cell Cycle Arrest (AID 2282914); settings: high-content imaging, actives raise or lower the signal
In short: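 Read-out: nuclear DNA content from Hoechst 33342 high-content imaging (20x, six fields/well) after 3.7% formaldehyde fixation, fitted bidirectionally against DMSO. Treatment was 72 h in HepG2, ten concentrations 0.39–200 uM, duplicate, 0.5% DMSO.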

[17] = APR_HepG2_CellLoss_72hr: Apredica 72-hour HepG2 Assay for Cell Loss (AID 2282915); settings: high-content imaging
In short: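 HepG2 cells exposed 72 h to compound at 0.39–200 uM (10 concentrations, duplicate) in 0.5% DMSO. Fixed with 3.7% formaldehyde and Hoechst 33342-stained. Imaged at 20x; nuclear count gives cell number, fitted bidirectionally versus DMSO.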

[18] = APR_HepG2_CellLoss_1hr: Apredica 1-hour HepG2 Assay for Cell Loss (AID 2282668); settings: high-content imaging;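 further: curves fitted both ways against DMSO so gain or loss of cells counts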
In short: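 HepG2 cells were treated for 1 h with compound at 0.39–200 uM, in duplicate, in 0.5% DMSO. After formaldehyde fixation, Hoechst 33342-stained nuclei were imaged on an ArrayScan to count cells. Data were fitted bidirectionally versus DMSO.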

[19] = APR_HepG2_NuclearSize_1hr: Apredica 1-hour HepG2 Assay for Nuclear Size (AID 2282670); settings: high-content imaging, actives raise or lower the signal
In short: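 HepG2 cells dosed 1 hr with 0.39–200 uM compound (0.5% DMSO), formaldehyde-fixed, Hoechst 33342-stained and imaged at 20x; nuclear diameter from nuclear stain, fitted bidirectionally against DMSO.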

Measured: AC50

CCC(C)(C)C(=O)OC1=C(c2ccc(Cl)cc2Cl)C(=O)OC12CCCCC2
active: [7] 60.2 µM | [10] 137 µM | [11] 100 µM | [17] 133 µM
not listed: [18] | [19]
inactive: all other assays above

CCC(C)(NC(=O)c1cc(Cl)c(C)c(Cl)c1)C(=O)CCl (stereo unspecified)
active: [7] 12.8 µM | [8] 37 µM | [10] 32.3 µM | [12] 8.8 µM | [13] 30.1 µM
not listed: [1] | [19]
inactive: all other assays above

COc1cc(OC)nc(NC(=O)NS(=O)(=O)c2cc(NC=O)ccc2C(=O)N(C)C)n1
not listed: [1]
inactive: all other assays above

COC(=O)c1ccccc1S(=O)(=O)NC(=O)N(C)c1nc(C)nc(OC)n1
not listed: [18] | [19]
inactive: all other assays above

Oc1cc(Cl)ccc1Oc1ccc(Cl)cc1Cl
active: [19] 158 µM | [5] 99.8 µM | [7] 9.18 µM and 20.4 µM | [9] 63.9 µM | [10] 90.7 µM and 70.9 µM and 12.8 µM | [11] 98.5 µM and 33.3 µM | [12] 61.6 µM and 63.6 µM | [13] 97.9 µM and 4.39 µM | [14] 177 µM and 59 µM | [15] 28.4 µM | [16] 18.9 µM and 11.6 µM | [17] 35.3 µM and 26.9 µM and 67 µM
inactive: [2] | [3] | [4] | [6] | [7] | [8] | [9] | [11] | [12] | [13] | [14] | [15] | [16]

COC(=O)c1ccccc1S(=O)(=O)NC(=O)Nc1nc(C)nc(OC)n1
not listed: [1] | [18]
inactive: all other assays above
